Experimental data taken from the supplement of paper PMC9925115.
Counter-ions that a name gives are not always drawn. ± gives the uncertainty stated by the source.

Assays:
FLX1 = test: cell viability z-score within plate (CellTiter-Glo), mean of 3 biological replicates; higher = higher viability relative to plate (less growth inhibition); conditions: 2 µM; time (hr): 120
Experimental: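 FLX1 fibrolamellar carcinoma cells (DNAJB1-PRKACA fusion), 600 cells/well in 384-well plates, treated with a Selleck kinase inhibitor library (L1200) at 2 uM for 5 days (120 hr); viability by CellTiter-Glo. A z-score was computed within each plate and averaged over three biological replicates.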

[1] = test system: FLX1 + dox-induced PRKAR1A G325D; test: difference in log2 fold change of viability vs plate median (dox-induced PRKAR1A G325D minus uninduced); higher = compound less effective when PKA is inhibited; conditions: concentration: not stated (2 or 5 uM); 5 days
Experimental: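 For each plate a log2 fold change vs the plate median was derived, and the values without dox were subtracted from those with dox, averaged over three biological replicates.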

SMILES | cell viability z-score within plate (FLX1) | difference in log2 fold change of viability [1]
COc1cc(N2CCC(N)CC2)ccc1Nc1ncc(Cl)c(-c2c[nH]c3ccccc23)n1 | -0.695 ± 0.23 | 0.0117
CCC[C@H](NC(=O)/C(C#N)=C/c1cccc(Br)n1)c1ccccc1 [Degrasyn (WP1130)] | -0.0534 ± 0.15 | 0.135
CCCCOc1c(C(=O)c2c(F)cc(C)cc2F)c[nH]c2nncc1-2 | -0.865 ± 0.43 | 0.486
Cc1ccc(-n2nc(C(C)(C)C)cc2NC(=O)Nc2ccc(OCCN3CCOCC3)c3ccccc23)cc1 [Doramapimod (BIRB 796)] | 0.479 ± 0.82 | 0.496
CC(C)n1nc(-c2ccc3oc(N)nc3c2)c2c(N)ncnc21 | 0.871 ± 0.17 | -0.0452
COc1cccc(-c2cc(=O)c3ccccc3o2)c1N | 0.538 ± 0.2 | -0.103
CC[C@H](CO)Nc1nc(NCc2ccccc2)c2ncn(C(C)C)c2n1 [Roscovitine (Seliciclib,CYC202)] | 0.283 ± 0.3 | 0.0426
CCC(=O)Nc1cccc(Oc2nc(Nc3ccc(N4CCN(C)CC4)cc3OC)ncc2Cl)c1 | 0.708 ± 0.11 | -0.831
O=C1NC(=O)/C(=C/c2ccc(-c3ccc(F)cc3O)o2)S1 | 1.21 ± 0.57 | -0.649
O=C(NCc1ccccc1)c1csc(Nc2ccncn2)n1 [Thiazovivin] | -0.686 ± 0.81 | 0.59
O=c1c(-c2ccc(O)cc2)coc2cc(O)cc(O)c12 [Genistein] | -0.148 ± 0.52 | 0.126
COc1cc(N2CCC(N(C)C)CC2)ccc1Nc1ncc(Cl)c(Nc2ccccc2P(C)(C)=O)n1 | 0.0333 ± 0.4 | -1.41
Cc1cc(Nc2nc(N[C@@H](C)c3ncc(F)cn3)ncc2Cl)[nH]n1 | -0.166 ± 0.46 | -1.58
O=C(O)c1ccc(-c2c[nH]c3ncc(-c4ccccc4)cc23)cc1C1CCCC1 | -1.12 ± 1.1 | 0.0725
COc1cc2nccc(Oc3ccc(NC(=O)Nc4cc(C)on4)c(Cl)c3)c2cc1OC [Tivozanib (AV-951)] | -0.573 ± 0.16 | -0.0533
Cc1[nH]c(/C=C2\C(=O)Nc3ccccc32)c(C)c1CCC(=O)O [Orantinib (TSU-68, SU6668)] | 0.388 ± 0.61 | 0.216
C[C@@H]1CN(CC(=O)Nc2ccc3c(c2)Cc2cccc(-c4cc(=O)cc(N5CCOCC5)o4)c2S3)C[C@H](C)O1 | 0.915 ± 0.16 | -0.0572
CN1CCN(c2ccc(Nc3cc(-c4cccc(-n5ccc6cc(C7CC7)cc(F)c6c5=O)c4CO)cn(C)c3=O)nc2)CC1 | -0.244 ± 0.38 | -0.059

SMILES | cell viability z-score within plate (FLX1) | difference in log2 fold change of viability [1]
Cc1c(F)cc(C(=O)NC2CC2)cc1-c1ccc(C(=O)NCC(C)(C)C)cn1 | -0.342 ± 0.51 | -0.0149
O=C(c1ccc(/C=C/c2n[nH]c3ccccc23)cc1)N1CCNCC1 | 0.449 ± 0.26 | -0.0816
CCCS(=O)(=O)Nc1ccc(F)c(C(=O)c2c[nH]c3ncc(Cl)cc23)c1F | 0.17 ± 0.093 | 0.333
CNC(=O)c1nn(C)c2c1C(C)(C)Cc1cnc(Nc3ccc(N4CCN(C)CC4)cc3)nc1-2 | 0.949 ± 0.33 | 0.64
FC(F)c1nc2ccccc2n1-c1nc(N2CCOCC2)nc(N2CCOCC2)n1 | 0.852 ± 0.61 | 0.435
COc1ccc(-c2ccc3c(N4CCOCC4)nc(N4C[C@@H](C)O[C@@H](C)C4)nc3n2)cc1CO | 0.495 ± 0.19 | 0.463
N=C(N)NC(=N)NCCc1ccccc1 [Phenformin HCl] | 1.08 ± 0.3 | -0.0569
COc1cc2ncnc(Nc3ccc(Cl)cc3F)c2cc1OC | 1.18 ± 0.67 | -0.233
COc1cc(Nc2ncc(F)c(Nc3ccc4c(n3)N(COP(=O)(O)O)C(=O)C(C)(C)O4)n2)cc(OC)c1OC [Fostamatinib (R788)] | 0.458 ± 0.74 | -0.76
CC1(C)CNc2cc(NC(=O)c3cccnc3NCc3ccncc3)ccc21 [Motesanib Diphosphate (AMG-706)] | 0.0691 ± 0.21 | 0.326
O=C(c1ccc(Nc2nccc(-c3cc4ccccc4s3)n2)cc1)N1CCC(N2CCCC2)CC1 [IKK-16 (IKK Inhibitor VII)] | 0.237 ± 0.33 | 0.096
N#Cc1ccc2[nH]c(O)c(-c3ccc(CN4CCOCC4)cn3)c2c1 | 0.226 ± 0.62 | 0.199
O=C1NC(=O)/C(=C/c2ccc3c(c2)OC(F)(F)O3)S1 | -0.962 ± 0.62 | -0.0198
CCOc1cc2ncc(C#N)c(Nc3ccc(F)c(Cl)c3)c2cc1NC(=O)/C=C/CN(C)C [Pelitinib (EKB-569)] | -1.38 ± 0.64 | 0.0327
CC(C)(C)c1cc(NC(=O)Nc2ccc(-c3cn4c(n3)sc3cc(OCCN5CCOCC5)ccc34)cc2)no1 [Quizartinib (AC220)] | -0.415 ± 0.29 | 0.254
CN1CCN(c2ccc3nc(-c4c(N)c5c(F)cccc5[nH]c4=O)[nH]c3c2)CC1 [Dovitinib (TKI-258, CHIR-258)] | 0.442 ± 0.46 | 0.0764
O=C1NC(=O)C(=Cc2ccc(-c3ccc(F)cc3)o2)S1 (stereo in doubt) | 0.244 ± 0.32 | -0.0657
Cc1cc(Nc2ncc(Cl)c(Nc3ccccc3S(=O)(=O)C(C)C)n2)c(OC(C)C)cc1C1CCNCC1 [Ceritinib (LDK378)] | 0.337 ± 0.65 | 0.032
